Hits are enriched below; roughly 1.2% of the tested compounds scored in any of these assays.
hERG WT inh – KCNH2 (human, wildtype) channel inhibition. AID 720551. U2OS, BacMam KCNH2, thallium flux FluxOr; stronger effect = lower value. Q12809. 340,000 compounds, 0.37% hits. activity change, % at 1.84 µM;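 active = maximum activity change below -70%; inconclusive = maximum activity change between -70% and -50%; inactive = maximum activity change above -50%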; note: % is set by controls: 0 for no effect and ±100 for the full control effect
Target sequence (Q12809 whole entry, looked up): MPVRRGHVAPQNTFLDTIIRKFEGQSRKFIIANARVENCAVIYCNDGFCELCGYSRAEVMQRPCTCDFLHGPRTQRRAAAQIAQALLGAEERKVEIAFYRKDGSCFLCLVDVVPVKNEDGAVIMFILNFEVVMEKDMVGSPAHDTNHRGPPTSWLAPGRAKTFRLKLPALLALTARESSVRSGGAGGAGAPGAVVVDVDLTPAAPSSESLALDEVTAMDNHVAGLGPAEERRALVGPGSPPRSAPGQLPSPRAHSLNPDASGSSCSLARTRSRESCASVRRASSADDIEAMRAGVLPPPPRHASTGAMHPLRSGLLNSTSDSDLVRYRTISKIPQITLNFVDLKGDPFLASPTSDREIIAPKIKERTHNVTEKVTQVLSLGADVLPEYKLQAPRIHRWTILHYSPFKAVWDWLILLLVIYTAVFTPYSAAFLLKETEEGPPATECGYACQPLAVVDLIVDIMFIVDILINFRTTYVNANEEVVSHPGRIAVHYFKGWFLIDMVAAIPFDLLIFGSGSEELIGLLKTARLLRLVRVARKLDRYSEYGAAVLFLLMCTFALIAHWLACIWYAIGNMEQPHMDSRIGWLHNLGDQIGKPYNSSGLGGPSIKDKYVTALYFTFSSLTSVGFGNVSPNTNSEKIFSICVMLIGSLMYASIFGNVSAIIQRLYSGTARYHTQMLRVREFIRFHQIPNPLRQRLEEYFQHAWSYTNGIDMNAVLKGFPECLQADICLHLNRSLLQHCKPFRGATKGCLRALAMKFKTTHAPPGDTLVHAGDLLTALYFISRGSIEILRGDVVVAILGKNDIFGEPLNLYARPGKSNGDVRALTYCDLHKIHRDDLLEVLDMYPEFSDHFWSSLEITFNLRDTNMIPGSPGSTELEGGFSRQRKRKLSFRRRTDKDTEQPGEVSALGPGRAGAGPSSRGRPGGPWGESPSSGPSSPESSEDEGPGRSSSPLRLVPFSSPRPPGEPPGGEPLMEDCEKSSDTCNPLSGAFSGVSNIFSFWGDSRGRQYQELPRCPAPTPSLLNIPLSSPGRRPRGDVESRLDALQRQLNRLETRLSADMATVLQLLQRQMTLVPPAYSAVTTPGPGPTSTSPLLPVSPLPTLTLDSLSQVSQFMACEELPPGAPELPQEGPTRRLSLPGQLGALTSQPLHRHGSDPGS
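U2OS cells were transduced with wild-type KCNH2 virus (2.03 x 10^8 / mL) for 4 h at room temperature, then cultured overnight at 37 C. Thallium flux was read with FluxOr dye. Rate constants were normalized to DMSO controls.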
TRPV1 PAM – human TRPV1 potentiation; TRPV1-expressing cells, Fluo-8 calcium influx, capsaicin EC20 potentiation; potentiation, % at 8.33 µM; 320,000 compounds, 0.02% hits; AID 540277; in the data active = potentiation above about 80%; inconclusive = between about 30% and that limit; note: 0% is about no effect
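Fluo-8 calcium influx in TRPV1-expressing cells, kinetic read (ex 480/em 520 nm). Compound added and read 3 min for agonist activity, followed by capsaicin at EC20 final and 2 min further read for enhancement.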
KCNH2 3.1 inh – inhibitors of human KCNH2 3.1 potassium channel isoform | activity change, % (tested at about 1.8 µM) | U2OS KCNH2 3.1, thallium flux FluxOr; stronger effect = lower value | 340,000 compounds, 0.95% hits | AID 720553;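 active = maximum activity change below -70%; inconclusive = maximum activity change from -70% to -50%; inactive = maximum activity change above -50%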;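 note: thallium influx rate constant from kinetic fluorescence after stimulation buffer; % is set by controls: 0 for no effect and ±100 for the full control effect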
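Steps: virus added to U2OS suspension (4 h, RT, dark); medium with 10% FBS added, cells plated, 37 C overnight; FluxOr/Red40 loading buffer 45 min RT; stimulation buffer, 2 min kinetic read; rate constant normalized.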
TRPV1 ag – agonists of human vanilloid receptor 1 (TRPV1). TRPV1-expressing cells, Fluo-8 calcium influx, agonist mode. AID 540275. 320,000 compounds, 0.19% hits. Q8NER1. activation, % at 8.33 µM; in the data active = activation above about 80%; inconclusive = between about 30% and that limit; note: 0% is about no effect
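TRPV1-expressing cells were cultured overnight at 35.5C and loaded with Fluo-8 calcium dye for 40 to 90 min at room temperature. After a 10 s baseline, compound was added and calcium influx was read kinetically for 3 min (ex 480/em 520 nm).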
Numbers without * were called inactive; i = inactive; ? = inconclusive; · = no result shown.

SMILES | hERG WT inh | TRPV1 PAM | KCNH2 3.1 inh | TRPV1 ag
c1ccc(CCNc2ccc3c(c2)Cc2ccccc2-3)nc1 | 4.8 | · | 13.6 | ·
CSC[C@H]1CN(Cc2cccnc2)C(=O)[C@@H]1CC(=O)Nc1ccc(Br)cc1 | 18.0 | · | -1.3 | ·
CN(C)c1nc(Cl)nc(N(C#N)CCOc2ccccc2)n1 | -1.9 | 3.9 | -83.2* | 10.9
CCN(CC)S(=O)(=O)c1ccc(/C=C/C(=O)Nc2cccc(F)c2)cc1 | -7.0 | -11.0 | · | 96.9*
CCOC(=O)C1(CCOc2ccccc2)CCN(Cc2ccc(OCCO)cc2)CC1 | -77.0* | -8.3 | -109.8* | 6.4
CCOC(=O)c1ccc(NC(=O)N2CCN(CCc3ccccc3)CC2)cc1 | -18.3 | -19.7 | -2.3 | ?
COc1cc(/C=N/NC(=O)c2ccc(Cl)c(S(N)(=O)=O)c2)ccc1OCC(N)=O | -142.3* | -12.8 | 21.6 | 2.5
COc1ccc(NC(=O)c2ccccc2)cc1NS(=O)(=O)c1ccc(F)cc1 | 5.9 | -4.7 | 17.7 | 4.7
N#CC1=C(N)NC(SCc2ccc(Br)cc2)=C(C#N)C12CCCCC2 | -0.4 | 3.3 | -11.6 | 0.6
O=c1c2ccccc2ncn1Cc1ccc(Cl)cc1 | 1.8 | 3.0 | -98.3* | -0.1
COc1ccc(C2CC(c3ccc(Cl)cc3)Nc3nc(NC(=O)c4ccco4)nn32)cc1 (stereo not drawn) | -37.8 | 7.8 | -71.4* | -2.6
CC(C)NC(=O)N(C)C[C@H]1Oc2ccc(NC(=O)Nc3ccccc3)cc2C(=O)N([C@@H](C)CO)C[C@@H]1C | 19.3 | · | -145.1* | ·
CCC(C)[C@H](N)c1cn([C@@H](Cc2cc3ccccc3[nH]2)C(=O)N2CCNCC2)nn1 (stereo partly drawn) | -251.8* | -6.4 | 42.1 | -0.9
Nc1nonc1-n1nnc(C(=O)N/N=C/c2ccc(OCc3ccccc3F)cc2)c1CN1CCCCC1 | 2.0 | -6.3 | -100.0* | -1.1
CCN(CC)c1ccc2cc(-c3nnc(-c4ccccc4)o3)c(=O)oc2c1 | -96.0* | 0.9 | -40.6 | 101.0*
Cc1ccc(NC(=O)CSc2ccc(C(N)=O)cc2[N+](=O)[O-])cc1C | -0.4 | 6.3 | -77.5* | -3.5
COC(=O)c1c(NC(=O)C(=O)N2CCOCC2)sc2c1CCCC2 | 4.4 | -26.9 | 23.2 | 87.4*
NS(=O)(=O)c1ccc(N2C(=O)CCCC2=O)cc1 | 40.7 | · | 9.1 | ·
CCOc1ccc(S(=O)(=O)NCCC(=O)OCC(=O)NC(=O)c2cccn2C)cc1 | -2.5 | · | -14.2 | ·
O=[N+]([O-])c1cccnc1Oc1ccc(C2SCCS2)cc1 | -153.4* | · | 16.3 | ·
CCC(C(=O)NC1CCCCC1)n1c(SCc2ccccc2F)nc2ccncc21 (stereo not drawn) | 4.8 | -10.5 | -117.9* | 28.3
COC(=O)c1sccc1NC(=O)Nc1ccc(C(C)=O)cc1 | 16.3 | -10.3 | -79.4* | ?
CSc1ncnc2c1ncn2CCCN1CCN(C(=O)C2CC2)CC1 | 2.6 | · | -3.0 | ·
O=C(CCN1CCN(c2ccc([N+](=O)[O-])cc2)CC1)c1ccc(Cl)cc1 | -77.3* | 3.2 | -113.2* | 0.8
Cc1ccc(OCC(O)Cn2c(=N)n(Cc3ccccc3)c3ccccc32)cc1 (stereo not drawn) | -93.7* | 2.3 | -74.7* | 1.2
SMILES | hERG WT inh | TRPV1 PAM | KCNH2 3.1 inh | TRPV1 ag
CCc1cc(SC#N)cc(C)c1N | 12.2 | -0.4 | -73.6* | 3.6
O=C(/C=C/c1ccco1)Nc1cccc(S(=O)(=O)N2CCOCC2)c1 | -106.7* | -19.9 | 7.0 | 29.7
COc1ccc(-c2nc[nH]c2[N+](=O)[O-])cc1 | 3.7 | -0.3 | -6.3 | 1.8
CCC(=O)Nc1ccc(N2CCOCC2)c(S(=O)(=O)Nc2ccc(OC)cc2)c1 | -18.3 | -10.1 | -0.7 | 4.3
COc1ccc([C@]23Cc4ccccc4C(O2)c2c(cc(C)n(Cc4ccccc4)c2=O)O3)cc1 | · | i | · | i
CC(C)NC(=O)N(C)C[C@H]1Oc2ccc(NC(=O)Nc3ccccc3)cc2C(=O)N([C@H](C)CO)C[C@@H]1C | -3.1 | · | 0.8 | ·
O=C(Nc1cccc(S(=O)(=O)N2CCCC2)c1)c1ccc(Cl)nc1 | -3.3 | · | -3.4 | ·
O=C(CN1CCC(n2nnc3cc(C(F)(F)F)ccc32)CC1)Nc1ccc2c(c1)OCCO2 | -1.2 | 5.1 | -0.4 | 5.0
FC(F)(F)c1ccc(-c2noc(CN3CCCN(C4CCCCC4)CC3)n2)cc1 | -44.6 | -1.3 | -93.5* | 2.1
CCCn1c(N)c(C(=O)CN(C)CC(=O)Nc2cc(C)ccc2C)c(=O)[nH]c1=O | -2.5 | 3.7 | -70.0* | 1.7
N#CCCN(C(=S)Nc1ccc(S(=O)(=O)N2CCOCC2)cc1)c1ccccc1F | 1.1 | -1.7 | -13.6 | 1.7
Cc1ccc(S(=O)(=O)N(C)Cc2ccc(C(=O)N/N=C/c3ccc(OC(F)F)cc3OC(F)F)cc2)cc1 | -24.9 | 10.3 | -75.5* | -3.7
CCN1C(=NCCc2ccc(Br)cc2)N[C@@H](c2ccccc2)[C@H](C(=O)OC)[C@H]1C | -13.3 | -6.4 | -79.0* | 1.8
CCc1ccc2c(CN3CCN(S(=O)(=O)c4cccs4)CC3)cc(=O)oc2c1 | -8.1 | -3.1 | 0.6 | 5.7
O=C(NCCCc1ccccc1)c1ccc(CS(=O)Cc2ccc(Cl)cc2)o1 (stereo not drawn) | -43.9 | 5.0 | -85.5* | 0.9
CCN(CC1CCCN(CCc2cccc(F)c2)C1)C(=O)c1ccoc1C (stereo not drawn) | 33.1 | · | -31.8 | ·
CCNc1nc(NCC)nc(N(C#N)CCOc2ccccc2)n1 | -5.4 | 2.5 | 17.4 | 5.8
C[C@H]1CN([C@@H](C)CO)C(=O)CCCn2cc(nn2)CO[C@@H]1CN(C)C(=O)Nc1ccc2c(c1)OCCO2 | -1.1 | · | 10.0 | ·
COc1ccccc1C1Nc2ccccc2NC2=C1C(=O)CC(C)(C)C2 (stereo not drawn) | -129.1* | 5.8 | -193.9* | -5.2
CC(C(=O)OCC(=O)N1CCN(c2ccccc2)CC1)N1C(=O)c2ccccc2C1=O (stereo not drawn) | 10.2 | 8.8 | -4.0 | -0.6
CCOc1ccc2cc(C3CC(c4ccco4)=NN3S(=O)(=O)c3ccccc3)c(Cl)nc2c1 (stereo not drawn) | 8.0 | 2.3 | -18.3 | -0.2
COc1ccc([C@H]2CC(=O)C=C(c3cccc(C(F)(F)F)c3)C2)cc1 | 20.0 | -5.4 | -75.1* | ?
COc1ccc(CC(=O)Nc2ccc(S(=O)(=O)N3CCCCC3)cc2)cc1OC | 3.7 | -12.2 | -3.4 | 87.9*
O=C(NCCN1CCN(c2cccc(Cl)c2)CC1)Nc1ccccc1 | 30.9 | -13.0 | 1.7 | ?
Cc1cc(NC(=O)COC(=O)[C@@H]2CCCN2C(=O)c2cccs2)no1 | -1.4 | · | 27.9 | ·
SMILES | hERG WT inh | TRPV1 PAM | KCNH2 3.1 inh | TRPV1 ag
COc1ccc(/C=C2\SC(=O)N(CCCC(=O)Nc3cc(Cl)ccc3C(=O)O)C2=O)cc1 | -11.3 | · | 3.9 | ·
Cc1c(CN2CCC(n3nccc3NC(=O)c3cccc(F)c3)CC2)cnn1C | 10.0 | 0.6 | · | -3.3
OCCC1CN(Cc2ccc(F)cc2)CCN1CCCc1ccccc1 (stereo not drawn) | 39.8 | 5.2 | ? | 1.9
O=C(CN1CCN(Cc2ccc(Cl)cc2)CC1)N/N=C/C=C/c1ccccc1[N+](=O)[O-] | -36.1 | -3.1 | -91.3* | 3.6
COc1ccc(C(=O)NC(=S)Nc2ccc(CN3CCCCC3)cc2)cc1Cl | 2.3 | ? | -37.2 | 3.8
COc1ccc(C(=O)NC(=S)N2CCN(c3ccccc3O)CC2)cc1 | -16.4 | · | -9.2 | ·
